Bioassay records as filed in PubChem.
EphB4 ephrin blk – EphB4-ephrin-B2 interaction antagonists, primary screen, biochemical, TNYL-RAW peptide probe, fluorescence polarization. Ephrin type-B receptor 4 (Homo sapiens), P54760. EphB4 LBD / TNYL-RAW-Alexa532 peptide. inhibition, % at 7 µM. 0.15% of 97,000 active;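 active = inhibition above the screen-wide mean inhibition plus 3 SD, cut at about 15% in these data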;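 also: 0% = DMSO wells and 100% = excess unlabeled TNYL-RAW peptide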
CYP2C19 inhib – blockers of cytochrome P450 2C19 activity – biochemical, luminescence, ADME assay, primary screen; 21% of 96,000 active; inhibition, % at 5 µM; P33261; CYP2C19 Supersomes, luciferin-H EGE luminescence, 30 min; AID 778, 2007;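 active = CYP2C19 inhibition above a set limit at 5 µM in the primary screen, cut at about 50% in these data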;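 also: plate controls were negative control wells for no effect and 2.5 mM tranylcypromine positive control for full effect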
Target sequence (P33261 whole entry, looked up): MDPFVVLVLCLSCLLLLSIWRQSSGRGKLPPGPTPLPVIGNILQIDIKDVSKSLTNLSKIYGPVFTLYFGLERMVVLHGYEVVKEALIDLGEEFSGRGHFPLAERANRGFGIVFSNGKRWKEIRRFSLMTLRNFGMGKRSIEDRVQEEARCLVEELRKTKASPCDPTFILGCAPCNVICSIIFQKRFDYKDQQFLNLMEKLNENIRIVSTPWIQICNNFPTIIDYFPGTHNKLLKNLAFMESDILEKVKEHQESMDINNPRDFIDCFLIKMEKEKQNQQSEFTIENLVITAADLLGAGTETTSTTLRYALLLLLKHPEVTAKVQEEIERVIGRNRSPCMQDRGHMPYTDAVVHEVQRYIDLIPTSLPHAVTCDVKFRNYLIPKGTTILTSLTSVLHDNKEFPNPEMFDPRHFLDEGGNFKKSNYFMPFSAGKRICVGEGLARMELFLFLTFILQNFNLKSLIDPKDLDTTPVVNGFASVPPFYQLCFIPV
CYP2C9 inh – blockers of cytochrome P450 2C9 activity – biochemical, luminescence, ADME assay, primary screen; CYP2C9 Supersomes, luciferin-H conversion; 20% of 96,000 active; AID 777, 2007; inhibition, % at 5 µM; P11712;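 active = blocking of liver enzyme CYP2C9 beyond about 50% at 5 µM, limit read from the data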
CYP2C9 activ – human CYP2C9 activators, primary screen, biochemical, luminescence | Cytochrome P450 2C9 (Homo sapiens), P11712 | recombinant CYP2C9, luciferin-H conversion; stronger effect = higher value; factor 1 = untreated enzyme, 0 = blocked | activation factor at 5 µM | 1.4% of 96,000 active | AID 1024, 2008;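 active = activation factor of 2 or more for CYP2C9 at a 5 µM dose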;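 also: 0 = sulfaphenazole-blocked wells and 1 = vehicle-only wells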
CYP2C19 act – human CYP2C19 activators, primary screen, biochemical, luminescence | Cytochrome P450 2C19 (Homo sapiens), P33261 | recombinant CYP2C19, luciferin-H EGE luminescence; stronger effect = higher value; 0 = fully inhibited enzyme, 1 = untreated enzyme | activation factor at 5 µM | 96,000 tested, under 10 active | AID 1025, 2008;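 active = activation factor of at least 2 at 5 µM in the primary screen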;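 also: 0 = wells with 2.5 mM tranylcypromine and 1 = vehicle-only wells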
The depositor's hits bear a star; . = not tested or not shown. Most compounds without a hit are left out; they make up all but 27% or so of the library.

SMILES	EphB4 ephrin blk	CYP2C19 inhib	CYP2C9 inh	CYP2C9 activ	CYP2C19 act
Nc1nc(CSc2nc3ccccc3[nH]2)cs1	2	76*	44	0.6	0.2
Cc1ccccc1NC(=O)CN1C(=O)COc2ccc(Cl)cc21	0	97*	55*	0.4	0
CCOc1ccc(OCc2ccc(C(=O)N3CCc4ccccc4C3)o2)cc1	3	51*	31	0.7	0.5
O=C(Oc1ccc(Cl)cc1)c1ccc(COC(=O)c2cnccn2)cc1	-1	50	27	0.7	0.5
COc1ccc(OC)c(S(=O)(=O)N2CCC(C(=O)NCc3ccccc3)CC2)c1	2	25	-268	3.7*	0.7
Cc1nn(C)cc1C1C2=C(CC(C)(C)CC2=O)N(c2ccccc2)C2=C1C(=O)CC(C)(C)C2	0	20	40	0.6	0.8
CCOc1ccc(N(CC(=O)Nc2ccccc2C(=O)NCc2ccco2)S(C)(=O)=O)cc1	4	23	70*	0.3	0.8
CC(C)NC(=O)C(Sc1ccccc1)c1ccccc1 (stereo not given)	2	96*	62*	0.4	0
Cc1cc(C)nc(SCC(=O)c2ccc(O)cc2O)n1	0	44	-33	1.3	0.6
COc1ccccc1CC(=O)N1CCCc2ccccc21	-3	67*	-157	2.6*	0.3
CCCCOc1ccc(NC(=O)CN2CCN(C(=O)OCC)CC2)cc1	3	.	.	.	.
COc1ccc(NC(=O)CSc2nnc(CNC(=O)c3ccco3)o2)c(OC)c1	-1	3	8	0.9	1
O=C(c1cccc(COc2ccc(Cl)cc2Cl)c1)N1CCN(c2ccccn2)CC1	2	54*	70*	0.3	0.5
N#Cc1ccc(NC(=O)COC(=O)CNC(=O)C2CCCCC2)cc1	-2	10	-17	1.2	0.9
CCOc1cc(/C=C2\N=C(SC)SC2=O)cc([N+](=O)[O-])c1OC(C)=O	-2	-2	71*	0.3	1
O=C(c1cccc(-n2cnnn2)c1)N1CC=C(c2ccccc2)CC1	2	44	33	0.7	0.6
CCn1c(=O)n(CC)c2cc(S(=O)(=O)N3CCc4ccccc43)ccc21	4	96*	95*	0.1	0
CCC(=O)N(CCc1ccccc1)Cc1cc2cc3c(cc2[nH]c1=O)OCO3	1	8	12	0.9	0.9
Cc1[nH]c2ccccc2c1SCC(=O)N1CCCc2ccccc21	2	76*	9	0.9	0.2
Cc1ccccc1-n1c(-c2ccncc2)n[nH]c1=S	.	54*	29	0.7	0.5
COC(=O)CSc1nnc([C@H](Cc2ccccc2)NC(=O)OC(C)(C)C)o1	7	12	2	1	0.9
Cc1ccc(-c2cc(C(=O)Nc3ccccc3C)c3ccccc3n2)o1	7	.	.	.	.
CC(C)Nc1nc(NC(C)C)nc(N(C)C#N)n1	-5	0	12	0.9	1
O=C(CSCC(=O)N1CCOCC1)Nc1ccccc1	-4	57*	-5	1.1	0.4
COc1ccc(C(=O)Nn2c(SCc3ccc([N+](=O)[O-])cc3)nc3ccccc3c2=O)cc1	5	34	84*	0.2	0.7
SMILES	EphB4 ephrin blk	CYP2C19 inhib	CYP2C9 inh	CYP2C9 activ	CYP2C19 act
C/C(=N\N=C1\NC(=O)CC(C(=O)O)S1)c1cccs1 (stereo not given)	6	-1	-3	1	1
O=S(=O)(Nc1cccnc1)c1ccc2c(c1)OCCO2	5	58*	14	0.9	0.4
N#Cc1cc2cc3c(cc2nc1N1CCCCC1)OCCO3	6	-4	9	0.9	1
Cc1ccc(S(=O)(=O)NCCC(=O)N2CCCCC2)cc1	-2	9	-67	1.7	0.9
CCOC(=O)C1CCCN(c2nc3ccccc3nc2C(C#N)C(=O)OCC)C1 (stereo not given)	.	93*	96*	0	0.1
O=C(Nc1ccc2nsnc2c1)NC1CCCCC1	9	20	14	0.9	0.8
Cc1ccc(Nc2nc3c(c(=O)[nH]c(=O)n3C)n2Cc2ccc(F)cc2)cc1	-9	.	.	.	.
Cc1ccc(C)c(/C(O)=C2\C(=O)C(=O)N(CCCN3CCOCC3)C2c2cccnc2)c1 (stereo not given)	-5	-20	-24	1.2	1.2
Cc1nc2cc(N3CCCCC3)c(NC(=O)c3ccncc3)cc2c(=O)n1Cc1ccc(Cl)cc1	6	48	74*	0.3	0.5
CCc1nnc(SCC(=O)N2CCCc3ccccc32)nc1CC	-8	78*	56*	0.4	0.2
CC(C)CCNc1nc2c(c(=O)[nH]c(=O)n2C)n1CC(O)COC(C)C (stereo not given)	0	-4	4	1	1
COc1ccc(/C=C/C(=O)c2sc(-c3ccccc3)nc2C)cc1	-1	-5	12	0.9	1
Cc1nn(CCCC(=O)Nc2sc3c(c2C#N)CCC3)c(C)c1[N+](=O)[O-]	1	30	41	0.6	0.7
CN(Cc1ccccc1)S(=O)(=O)c1ccc2c(c1)n(C)c(=O)n2C	2	65*	4	1	0.3
C=CCNC(=O)c1onc(CSc2ccc(Cl)cc2)c1C(=O)O	1	24	73*	0.3	0.8
Brc1ccc(Oc2ncc(CN3CCN(c4ccccc4)CC3)s2)cc1	-3	57*	71*	0.3	0.4
O=C(NC1CCCC1)c1ccc(CS(=O)(=O)c2ccc(Br)cc2)o1	-9	10	86*	0.1	0.9
COC(=O)c1ccc(NC(=O)c2ccccc2N(C)S(C)(=O)=O)cc1	5	62*	38	0.6	0.4
O=C(CC(c1ccccc1)c1ccccc1O)NCc1ccco1 (stereo not given)	-1	49	51*	0.5	0.5
CSc1nsc(SC)c1C(=O)NCCNS(=O)(=O)c1ccc(C)cc1	-5	19	45	0.5	0.8
CCOc1ccc(CSC2=NCCN2)cc1Cl	5	24	-7	1.1	0.8
COc1cccc(C(=O)CN2CCN(S(=O)(=O)c3ccc(Br)cc3)CC2)c1	1	21	4	1	0.8
CC(=O)Nc1ccc(S(=O)(=O)NCCc2csc(C)n2)cc1	-4	.	.	.	.
COC(=O)c1sccc1NC(=O)c1cc2c(s1)CCCC2	3	36	61*	0.4	0.6
